Experimental data: PubChem BioAssay (NCATS)
Results filed as inconclusive are left out. Activity calls are given as the source filed them. Calls come from the whole dose curve; as a rule, active = well fitted curve in the direction sought with a large enough effect; inconclusive = small, poorly fitted or top-dose-only effect, or another doubt; inactive = no such curve, though single readings can be large; an effect the other way counts as inactive or inconclusive.

Assays:
[1] = biological target: Phospholipid hydroperoxide glutathione peroxidase GPX4 (Homo sapiens) (UniProt P36969); assay: Primary qHTS Assay for Inhibitors of Recombinant Selenoprotein Glutathione Peroxidase 4 (GPX4) (AID 1845192); settings: recombinant GPX4, GR-coupled NADPH fluorescence, 15 min; series mostly up to 50 µM; note: % is set by controls: 0 for no effect and ±100 for the full control effect; nearly all actives have a fitted effect of over 65% in size
Summary of the method: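 Steps: GPX4 plus compound, 30 min RT; add GR/GSH/NADPH master mix; start with cumene hydroperoxide; read 340/450 nm fluorescence at 0 and 15 min. Finals were 200 nM GPX4, 1 mM GSH, 0.5 mM CHP, 0.5 mM NADPH, 100 nM GR.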

[2] = biological target: Luciferin 4-monooxygenase (Photinus pyralis) (UniProt P08659); assay: Primary firefly luciferase (FLuc) qHTS assay for identification of artifact compounds. (AID 1845220); settings: purified firefly luciferase, luminescence, 5 min; series mostly up to 54.1 µM; note: nearly all actives have a fitted effect of over 60% in size; note: potency is the fitted concentration of half-maximal effect;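 for activity change, negative = inhibition: plate controls were DMSO vehicle for no effect and no enzyme for full effect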
Summary of the method: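 D-luciferin and ATP (10 uM each, final) in Tris acetate buffer pH 7.6 were incubated with compounds for 15 min at room temperature. The reaction was started with 10 nM Photinus pyralis luciferase and luminescence read after 5 min. Percent inhibition was fitted to a 4-parameter Hill equation.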

[3] = Primary fluorescence-based thiol-reactive (MSTI) qHTS assay for identification of artifact compounds. (AID 1845221); settings: MSTI thiol-reactivity probe, 1 h; series mostly up to 53.8 µM; note: nearly all actives have a fitted effect of over 65% in size; note: potency is the fitted concentration of half-maximal effect;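 for activity change, negative = thiol reactive: thiol-reactive compounds lower the probe fluorescence signal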
Summary of the method: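 Reactivity toward the thiol probe MSTI (4 uM) is scored by fluorescence at Ex/Em 525/598 nm after 1 h at room temperature. Acetyl-MSTI and MSTI define the activity scale.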

[4] = tested on: Nanoluciferase (engineered Oplophorus gracilirostris luciferase); assay: Primary Nanoluciferase (NLuc) qHTS assay for identification of artifact compounds. (AID 1845222); settings: NLuc-conditioned medium, Nano-Glo luminescence, 5 min; series mostly up to 54.1 µM;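 note: 0% = DMSO and -100% = no enzyme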
Summary of the method: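 Diluted conditioned medium from NLuc-expressing S16 cells treated with compounds for 15 min at room temperature, then Nano-Glo substrate added; luminescence read after 5 min. Percent inhibition versus no-enzyme and DMSO controls fitted to 4-parameter Hill equation.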

[5] = Primary redox qHTS assay for identification of artifact compounds. (AID 1845223); settings: Amplex Red/HRP redox cycling with DTT, fluorescence; series mostly up to 53.8 µM;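 note: 0% = DMSO and 100% = reference compound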
Summary of the method: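 Redox-cycling detection via DTT (250 uM final) oxidation coupled to Amplex Red (25 uM)/HRP (250 mU/mL) in HBSS. 15 min preincubation plus 30 min after DTT, room temperature. Ex/Em 525/598 nm; 4-parameter Hill fit against DMSO and 10 uM DA3003.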

Phospholipid hydroperoxide glutathione peroxidase GPX4 (Homo sapiens), sequence (P36969 whole entry, looked up): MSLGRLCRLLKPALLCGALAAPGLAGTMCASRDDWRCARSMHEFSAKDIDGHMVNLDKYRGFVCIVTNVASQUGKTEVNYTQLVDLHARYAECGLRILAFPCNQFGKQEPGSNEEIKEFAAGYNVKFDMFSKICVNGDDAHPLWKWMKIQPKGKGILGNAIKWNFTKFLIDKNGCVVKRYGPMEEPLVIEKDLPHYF

CC(=O)c1ccc(O[C@@H]2O[C@H](CO)[C@@H](O)[C@H](O)[C@H]2O)cc1
inactive: Potency [1] | Potency [2] | Potency [3] | Potency [4]

CC1=C(C)C(=O)OC(C(C)C2CCC3C4CC=C5CC(OC6OC(COC7OC(CO)C(O)C(O)C7O)C(O)C(O)C6O)CC(O)C5(C)C4CCC23C)C1 (configuration not stated)
inactive: Potency [1] | Potency [2] | Potency [3] | Potency [4]

C[C@@H]1O[C@@H](O[C@H]2[C@@H]3C=CO[C@@H](O[C@@H]4O[C@H](CO)[C@@H](O)[C@H](O)[C@H]4O)[C@@H]3[C@@]3(CO)O[C@@H]23)[C@H](OC(=O)/C=C/c2ccccc2)[C@H](O)[C@H]1O
inactive: Potency [1] | Potency [2] | Potency [4]
active: Potency [3] 7.93 µM

COc1cc(C)c(C(=O)O[C@H]2[C@@H](OC(C)=O)[C@H](n3ccc(=O)[nH]c3=O)O[C@@H]2CO)c(OC)c1
inactive: Potency [1] | Potency [2] | Potency [3] | Potency [4]

CCCC(=O)NCCc1csc(-c2ccc(Cl)cc2)n1
inactive: Potency [1] | Potency [2] | Potency [3] | Potency [4]

CC(=O)OC[C@H]1O[C@H](O[C@]2(CO)O[C@H](CO)[C@@H](OC(=O)/C=C/c3ccccc3)[C@@H]2O)[C@H](O)[C@@H](O)[C@@H]1O
inactive: Potency [1] | Potency [2] | Potency [4]
active: Potency [3] 4.62 µM

Cc1cc(OCc2nc(-c3ccccc3Cl)cs2)ccc1OCC(=O)O
active: Potency [2] 9.53 µM
inactive: Potency [1] | Potency [3] | Potency [4]

COc1c(Nc2ncc(Cl)c(N[C@H]3[C@@H](C(N)=O)[C@@H]4C=C[C@H]3C4)n2)ccc2c1CC[C@@H](N1CCOCC1)CC2
inactive: Potency [1] | Potency [2] | Potency [3] | Potency [4]

CC1=C(/C=C/C(C)=C\C=C\C(C)=C/C(=O)O)C(C)(C)CCC1
inactive: Potency [1] | Potency [2] | Potency [3] | Potency [4]

C/C=C1\[C@H](OC2OC(COC3OC(CO)C(O)C(O)C3O)C(O)C(O)C2O)OC=C(C(=O)OC)[C@H]1CC(=O)OCCc1ccc(O)cc1 (some centres not stated)
active: Potency [3] 5.61 µM
inactive: Potency [1] | Potency [2] | Potency [4]

CN(c1ccccc1CNc1nc(Nc2ccc3c(c2)CC(=O)N3)ncc1C(F)(F)F)S(C)(=O)=O
inactive: Potency [1] | Potency [2] | Potency [4]
active: Potency [3] 10.6 µM

CC1CCC23COC(=O)C2=CC(O)CC3C1(C)CCC1=CC(O)OC1=O (configuration not stated)
inactive: Potency [1] | Potency [2] | Potency [4]
active: Potency [3] 3.29 µM

CO[C@H]1/C=C/C=C/C=C/C[C@H](OC(=O)[C@@H](C)NC(=O)C2CCCCC2)[C@H](C)[C@@H](O)/C(C)=C/CCc2cc(O)cc(c2)NC(=O)C1
active: Potency [3] 5.61 µM
inactive: Potency [1] | Potency [2] | Potency [4]

C#CCN(Cc1cc2c(=O)n(C)c(CN3CCN(C)CC3)nc2cc1Cl)c1ccc(C(=O)NCc2cccnc2)cc1
inactive: Potency [1] | Potency [2] | Potency [3] | Potency [4]

CN1CCN(C(=O)c2ccc3cc(CCNc4ncnc5ccc(C#N)cc45)ccc3c2)CC1
inactive: Potency [1] | Potency [2] | Potency [3] | Potency [4]

CO[C@H]1C[C@@H]2CC[C@@H](C)[C@@](O)(O2)C(=O)C(=O)N2CCCC[C@H]2C(=O)O[C@H]([C@H](C)C[C@@H]2CC[C@H](n3cnnn3)[C@H](OC)C2)CC(=O)[C@H](C)/C=C(\C)[C@@H](O)[C@@H](OC)C(=O)[C@H](C)C[C@H](C)/C=C/C=C/C=C/1C
inactive: Potency [1] | Potency [2] | Potency [3] | Potency [4]

Cc1nc2ccc(Oc3ccc(F)cc3)cc2c(=O)n1C[C@H]1CCCN(C(C)C)C1
inactive: Potency [1] | Potency [2] | Potency [3] | Potency [4]

CC(=O)OC1C(O)CC2(C)C(CCC(C)C23Cc2c(O)cc(CO)c(C=O)c2O3)C1(C)C (configuration not stated)
inactive: Potency [1] | Potency [2] | Potency [3] | Potency [4]

CC1=CC2C(CC1OC1OC(CO)C(O)C(O)C1O)C(C)CC(=O)C2C(C)C (configuration not stated)
inactive: Potency [1] | Potency [2] | Potency [4]
active: Potency [3] 3.69 µM

COc1cccc(Nc2ncnn3ccc(CN4CC[C@@H](N)[C@H](O)C4)c23)c1
inactive: Potency [1] | Potency [2] | Potency [3] | Potency [4]

COc1ccc(C2(O)CCC(N3CC[C@@H](NC(=O)CNC(=O)c4cccc(C(F)(F)F)c4)C3)CC2)cn1 (some centres not stated)
inactive: Potency [1] | Potency [2] | Potency [3] | Potency [4]

COC(=O)/C=C/C12COC(C)(C)C1C(O)C(OC(C)=O)C1(C)C2CCC2(C)C(c3ccoc3)OC(=O)C3OC321 (configuration not stated)
inactive: Potency [1] | Potency [2] | Potency [3] | Potency [4]

CCC(O)C(C)C1CCC(C(C)C(=O)O)O1 (configuration not stated)
inactive: Potency [1] | Potency [2] | Potency [4]
active: Potency [3] 10.6 µM

COC(=O)N[C@@H](C)CNc1nccc(-c2cn(C(C)C)nc2-c2cc(Cl)cc(NS(C)(=O)=O)c2F)n1
inactive: Potency [1] | Potency [2] | Potency [3] | Potency [4]

CC(=O)c1cc2c(cc1O)OC(C)(C)C=C2
inactive: Potency [1] | Potency [2] | Potency [3] | Potency [4]

CC1CCC2(CO)C(C(=O)O)=CCCC2C1(C)CCc1ccoc1 (configuration not stated)
inactive: Potency [1] | Potency [2] | Potency [3] | Potency [4]

C=C[C@H]1[C@H](O[C@@H]2O[C@H](CO)[C@@H](O)[C@H](O)[C@H]2O)OC=C(C(=O)OC)[C@H]1CCOC(=O)c1cc(O)c(O)c(O)c1
active: Potency [3] 0.922 µM
inactive: Potency [1] | Potency [2] | Potency [4]

COC(=O)N1CCC(n2ncc3c(N4CCOCC4)nc(-c4ccc(NC(=O)Nc5ccc(CO)cc5)cc4)nc32)CC1
inactive: Potency [1] | Potency [2] | Potency [3] | Potency [4]

COc1nc2sc(C(=O)NC3CC3)c(N)c2c(C)c1Cl
inactive: Potency [1] | Potency [2] | Potency [3] | Potency [4]

C=CC(=O)Nc1cc(Nc2nccc(-c3c[nH]c4ccccc34)n2)c(OC)cc1N(C)CCN(C)C
inactive: Potency [1] | Potency [2] | Potency [4]
active: Potency [3] 1.68 µM

CC1CCC2(C=O)C(CO)=CCCC2C1(C)CC(=O)O (configuration not stated)
active: Potency [3] 3.36 µM
inactive: Potency [1] | Potency [2] | Potency [4]

C=C1C(=O)OC2/C=C(\CO)CC/C=C(\C=O)CC(OC(=O)CC(C)C)C12 (configuration not stated)
inactive: Potency [1] | Potency [2] | Potency [4]
active: Potency [3] 16.5 µM

N#C[C@@H]1C[C@H](F)CN1C(=O)CNC1[C@H]2CN(C(=O)c3ccc(F)cc3)C[C@@H]12 (some centres not stated)
inactive: Potency [1] | Potency [2] | Potency [3] | Potency [4]

CC(=O)OC1C[C@@]2(C)[C@@H](CC[C@@H](C)[C@]23Cc2c(O)cc4c(c2O3)CNC4=O)C(C)(C)[C@@H]1O (some centres not stated)
inactive: Potency [1] | Potency [2] | Potency [3] | Potency [4]

C[C@@H](Oc1cc(-n2cnc3ccc(OC4CCN(C)CC4)cc32)sc1C(N)=O)c1ccccc1C(F)(F)F
inactive: Potency [1] | Potency [2] | Potency [3] | Potency [4]

CC[C@H](CO)Nc1nc(NCc2ccc(-c3ccccn3)cc2)c2ncn(C(C)C)c2n1
inactive: Potency [1] | Potency [2] | Potency [3] | Potency [4]

CC1OC(OC2C(C)OC(OC3C(OC(=O)C45CCC(C)(C)CC4C4=CCC6C7(C)CCC(OC8OC(C(=O)O)C(O)C(O)C8OC8OC(CO)C(O)C(OC9OC(C)C(O)C(O)C9O)C8O)C(C)(CO)C7CCC6(C)C4(C)CC5)OC(CO)C(O)C3O)C(O)C2O)C(O)C(O)C1O (configuration not stated)
inactive: activity change, negative = inhibition [1] -14.3% [at 9.73 µM] | activity change, negative = inhibition [2] -4.3% [at 11.6 µM] | activity change, negative = thiol reactive [3] 122% [at 11.5 µM] | activity, negative = inhibition [4] 2.74% [at 11.6 µM]

CC(=O)OC1/C(C)=C/C(=O)C(OC(C)=O)C(C)(C)/C=C/C(C)C(=O)C2(OC(C)=O)CC(C)C(OC(=O)c3ccccc3)C12 (configuration not stated)
inactive: Potency [1] | Potency [2] | Potency [3] | Potency [4]

C[C@@H]1CC[C@]2(C(=O)OC3OC(CO)C(O)C(O)C3O)CC[C@]3(C)C(=CCC4[C@@]5(C)CC[C@H](O)[C@](C)(C(=O)O)C5CC[C@]43C)C2[C@]1(C)O (some centres not stated)
inactive: Potency [1] | Potency [2] | Potency [3] | Potency [4]

C[C@H](CCC(=O)O)[C@H]1CC[C@H]2[C@@H]3C[C@H](O)[C@@H]4C[C@H](O)CC[C@]4(C)[C@H]3CC[C@]12C
inactive: Potency [1] | Potency [2] | Potency [3] | Potency [4]

C[C@H]1Oc2cc(cnc2N)-c2c(nn(C)c2C#N)CN(C)C(=O)c2ccc(F)cc21
inactive: Potency [1] | Potency [2] | Potency [3] | Potency [4]

COC1CC(O[C@H]2CC[C@@]3(C)C(=CC[C@]4(O)C3[C@H](OC(C)=O)[C@@H](OC(=O)c3ccccc3)[C@]3(C)[C@@H](C(C)=O)CC[C@@]34O)C2)OC(C)C1OC1CC(OC)C(OC2CC(OC)C(OC3OC(C)C(OC4OC(CO)C(O)C(O)C4O)C(OC)C3O)C(C)O2)C(C)O1 (some centres not stated)
inactive: activity change, negative = inhibition [1] -9.45% [at 9.73 µM] | outcome [2] inactive [at 11.6 µM] | activity change, negative = thiol reactive [3] 29.9% [at 11.5 µM] | activity, negative = inhibition [4] 2.42% [at 11.6 µM]

Cc1ccc(-c2c(C(=O)CF)n(CCCO)c3ncnc(N)c23)cc1
inactive: Potency [1] | Potency [2] | Potency [3] | Potency [4] | Potency [5]

Cn1cc(S(=O)(=O)c2ccc(Cl)cc2)c2cccc(N3CCNCC3)c21
inactive: Potency [1] | Potency [2] | Potency [3] | Potency [4]
